Only some compounds are listed: those with a hit (about 10% of all), similar ones and a draw of the others.
L3MBTL1 block – blocks human L3MBTL1; Q9Y468; AlphaScreen L3MBTL1–H3K9me1 peptide binding; 230,000 tested, 0.66% active; Potency, µM (series often up to 57.1 µM), actives largely listed as inhibitors; further: nearly all actives have a fitted effect of over 60% in size
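First, the protein-peptide complex forms for 30 min at room temperature (L3MBTL1 50 nM, biotinylated H3K9me1 peptide 75 nM). Next, compounds are pin-transferred and incubated 30 min. Finally, AlphaScreen beads are added and read after 30 min.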
BAZ2B inh – BAZ2B (human) inhibition | Q9UIF8 | AlphaScreen BAZ2B-H3K14Ac peptide displacement | Potency, µM (titrated, usually from 114 µM), most hits filed as inhibitors | 360,000 tested, 4.4% active; further: nearly all actives have a fitted effect of over 60% in size
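Protein-peptide AlphaScreen: BAZ2B 50 nM, b-H3K14Ac 50 nM, 1x PBS pH 7.4 + 0.01% Tween-20. Preincubation 30 min RT; cpd 30 min RT (top 110 uM); beads 20 min RT, light-protected.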
GLS inh – glutaminase GLS (human) inhibition; Potency, µM (highest dose often 45.5 µM), most hits filed as inhibitors; GLS enzymatic activity, qHTS titration; O94925; 410,000 tested, 0.21% active
Target sequence (O94925 whole entry, looked up): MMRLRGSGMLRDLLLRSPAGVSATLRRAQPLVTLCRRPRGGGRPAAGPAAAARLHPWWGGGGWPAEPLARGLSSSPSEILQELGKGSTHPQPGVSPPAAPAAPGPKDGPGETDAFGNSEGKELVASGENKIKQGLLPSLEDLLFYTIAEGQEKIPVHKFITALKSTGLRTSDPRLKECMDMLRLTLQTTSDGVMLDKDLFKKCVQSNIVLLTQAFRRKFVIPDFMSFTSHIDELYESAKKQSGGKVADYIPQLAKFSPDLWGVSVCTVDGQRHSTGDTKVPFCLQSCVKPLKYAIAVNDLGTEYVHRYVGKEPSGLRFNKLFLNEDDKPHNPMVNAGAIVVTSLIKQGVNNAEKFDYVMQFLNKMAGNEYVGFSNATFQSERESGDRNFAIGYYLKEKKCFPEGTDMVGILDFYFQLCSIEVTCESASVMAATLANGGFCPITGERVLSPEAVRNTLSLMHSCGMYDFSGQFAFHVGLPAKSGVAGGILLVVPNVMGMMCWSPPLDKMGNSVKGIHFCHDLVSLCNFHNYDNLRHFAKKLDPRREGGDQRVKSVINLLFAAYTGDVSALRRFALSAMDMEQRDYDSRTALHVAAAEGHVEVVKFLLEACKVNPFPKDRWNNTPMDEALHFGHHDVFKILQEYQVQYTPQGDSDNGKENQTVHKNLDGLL
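Assay buffer: 45 mM KH2PO4 pH 8.2, 0.02% Tween-20. hKGA acts on L-glutamine (1 mM solution added); product glutamate is reported by an oxidase/peroxidase Amplex Red coupling, with fluorescence taken at baseline and 30 min.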
G9a inh – G9a (human) methyltransferase inhibition | Q96KQ7 | G9a H3K9 monomethylation, AlphaScreen, 2 h | Potency, µM (titrated, usually from 102 µM), hits mostly inhibitors | 350,000 tested, 8.8% active | AID 504332; further: nearly all actives have a fitted effect of over 75% in size
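Step 1: enzyme (final 20 nM) with compound, 15 min RT. Step 2: substrate peptide 500 nM and SAM 20 uM, 2 h RT. Step 3: anti-H3K9me1 antibody and AlphaScreen beads, 10 min, then plate read.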
JMJD2A Tudor inh – JMJD2A Tudor domain (human) inhibition. AID 504339. O75164. 390,000 tested, 4.4% active. Potency, µM (doses to about 114 µM), most hits filed as inhibitors. AlphaScreen JMJD2A-Tudor / H3K4me3 peptide binding; further: nearly all actives have a fitted effect of over 50% in size
HP1b binding inh – HP1-beta chromodomain-methylated histone interaction inhibition; P83916; AlphaScreen HP1-beta / biotin-H3K9me3 peptide binding; Potency, µM (top dose mostly 114 µM), actives largely listed as inhibitors; 390,000 tested, 0.56% active; further: nearly all actives have a fitted effect of over 70% in size
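HP1-beta protein (50 nM final) preincubated 30 min at room temperature with biotinylated H3(1-18)K9me3 peptide (50 nM) in PBS pH 7.4, 0.01% Tween-20, then compound added for 30 min. AlphaScreen streptavidin donor/nickel chelate acceptor beads (10 ug/mL final), 30 min dark, luminescence read.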
Each line names hits and unclear results; the compound was inactive in the other large screens. The call rests on the fitted dose curve; in most records, active means well fitted curve in the direction sought with a large enough effect; inconclusive means small, poorly fitted or top-dose-only effect, or another doubt; inactive means no such curve, though single readings can be large; an effect the other way counts as inactive or inconclusive.

O=C(/C=C/c1ccccc1Cl)Nc1ccncc1	G9a inh 50µM
COC(=O)c1cc(NC(=O)c2ccc(C)cc2)c(=O)oc1C	G9a inh inconclusive, JMJD2A Tudor inh inconclusive (no result: L3MBTL1 block)
CC1=C(C(=O)Nc2ccc(Cl)cc2)C(C(C)C)n2nc(SCc3ccc(Cl)cc3)nc2N1 (stereo not given)	none (no result: L3MBTL1 block)
COc1ccc(C#Cc2cnc(Cl)c3cncnc23)cc1OC	none (no result: L3MBTL1 block, BAZ2B inh, GLS inh, G9a inh)
CC(=O)c1cc(-c2ccc(F)cc2)n(CCC(=O)NC(C)(C)C)c1C	BAZ2B inh 50µM
COc1ccc(Nc2nc3ccccc3c(=O)[nH]2)cc1	G9a inh 79µM (no result: L3MBTL1 block)
Cc1cc(N2CCCCC2)nc2ccc(NC(=O)/C=C/c3ccccc3OC(C)C)cc12	none (no result: L3MBTL1 block)
CN=c1scc(-c2c[nH]c3ccccc23)n1C	G9a inh 40µM
COc1ccc(Nc2nccc(-c3ccc(C#N)cc3)n2)cc1	none (no result: L3MBTL1 block)
O=C(N/N=C/C(Cl)=C/c1ccc([N+](=O)[O-])cc1)C(=O)Nc1ccccc1C(=O)O	L3MBTL1 block inconclusive, BAZ2B inh inconclusive, G9a inh 35µM, JMJD2A Tudor inh inconclusive
O=C(NC(=S)Nc1ccccc1C(=O)O)c1cncc(Br)c1	G9a inh 2µM, JMJD2A Tudor inh inconclusive, HP1b binding inh inconclusive
CCn1c(Cn2nnc(-c3ccccc3)n2)nnc1SCC(=O)Nc1ccc(N(C)C)cc1	G9a inh 13µM
Cc1ccc(CN2CCN(/N=C/C(Br)=C\c3ccccc3)CC2)cc1	BAZ2B inh 32µM, JMJD2A Tudor inh inconclusive (no result: G9a inh)
Cc1cc(C)cc(-n2c(SCC(=O)NC3CCCCC3)nc3c([nH]c4ccccc43)c2=O)c1	none (no result: L3MBTL1 block)
Clc1ccc(-c2nnc(-c3ccc(Br)cc3)c(N3CCSCC3)n2)cc1	BAZ2B inh inconclusive
C=CCOc1ccc(/C=C2\SC(=S)N(NS(=O)(=O)c3ccccc3)C2=O)cc1	BAZ2B inh 50µM, JMJD2A Tudor inh inconclusive (no result: L3MBTL1 block)
COc1ccc2c(CCNC(=O)Nc3ccccc3)c[nH]c2c1	G9a inh inconclusive
CCc1ccc2nc(NC(=O)c3ccc(N4C(=O)CCC4=O)cc3)sc2c1	none (no result: L3MBTL1 block)
O=C1NC(c2ccccc2Cl)=N/C1=C/c1ccco1	BAZ2B inh inconclusive (no result: G9a inh)
CN(C)c1ccc(C(=O)OCC(=O)NC2CCCCCC2)cc1	none (no result: BAZ2B inh)
Cc1c2cnn(CC(=O)N3CCN(c4ccccc4)CC3)c(=O)c2c(C)n1Cc1ccccc1Cl	none (no result: L3MBTL1 block)
CC(C)CCOP(=O)(c1ccc(N(C)C)cc1)C(O)c1ccc(C(C)C)cc1 (stereo not given)	none (no result: L3MBTL1 block)
Cc1ccc(-n2ccnc2SCC(=O)N(CC(C)C)C2CCS(=O)(=O)C2)c(C)c1 (stereo not given)	GLS inh inconclusive, JMJD2A Tudor inh 20µM (no result: G9a inh)
CCN(CC)CCN1C(=O)C(=O)/C(=C(/O)c2ccc(OC)cc2)C1c1ccco1 (stereo not given)	G9a inh 40µM
Cc1ccc(N/C=C/C(=O)c2cccs2)cc1C	none
Cc1cccn2c(=O)c(C(=O)NCCc3ccccc3)cnc12	none (no result: L3MBTL1 block)
Cc1ccc(-c2c(C(=O)NCCc3ccccc3)oc(=O)c3ccccc23)cc1	none (no result: L3MBTL1 block, BAZ2B inh)
CCC1(c2ccccc2)NC(=O)N(CC(=O)Nc2ccc(S(=O)(=O)NC3=NCCCCC3)cc2)C1=O (stereo not given)	G9a inh 50µM
CCOc1cc(C2CC(=O)N3CN(C4CCCCC4)CSC3=C2C#N)ccc1O (stereo not given)	G9a inh 2.2µM, JMJD2A Tudor inh 79µM, HP1b binding inh inconclusive
O=C(NC1CCCC1)c1ccc2c(=O)n(Cc3ccccc3)c(SCc3ccc([N+](=O)[O-])cc3)nc2c1	none (no result: L3MBTL1 block)
COc1ccc(NC(=O)c2sc3nc(-c4cccnc4)ccc3c2N)cc1	none (no result: L3MBTL1 block, G9a inh)
COc1ccc(S(=O)(=O)N2CCOCC2)cc1NC(=O)CSc1n[nH]c(C(C)C)n1	G9a inh 28µM
CN1C(C(=O)c2ccccc2)=C(NC(=O)c2ccc(F)cc2)c2ccccc2S1(=O)=O	none (no result: L3MBTL1 block)
CCOc1ccc2nc(SCC(=O)NCc3ccccc3)[nH]c2c1	none
CC(C)Oc1ccccc1C1C=C(C(=O)O)Nc2ncnn21 (stereo not given)	BAZ2B inh inconclusive, G9a inh 14µM (no result: L3MBTL1 block)
C=CCOc1c(Br)cc(/C=N/n2c(CC)n[nH]c2=S)cc1Br	G9a inh inconclusive, JMJD2A Tudor inh inconclusive
CC(NCCCOc1cccc2ccccc12)c1ccccc1 (stereo not given)	BAZ2B inh inconclusive, G9a inh 11µM, JMJD2A Tudor inh 22µM, HP1b binding inh inconclusive
CCOCCOC(=O)c1[nH]c2c(c1C)C(=O)CC(c1ccc(OC)c(OC)c1)C2 (stereo not given)	none (no result: L3MBTL1 block)
CCc1ccc(CNC(=O)CN2C(=O)CCn3nc(-c4cn(C)c5ccccc45)cc32)cc1	JMJD2A Tudor inh inconclusive (no result: L3MBTL1 block)
CCCC[n+]1c2ccccc2cc2ccccc21	BAZ2B inh 56µM, GLS inh 5.6µM, G9a inh 1.3µM, JMJD2A Tudor inh 40µM (no result: L3MBTL1 block)
O=C(/C=C/c1ccccc1Cl)Nc1cccnc1	none
CCN(CC)c1ccc(NC(=O)CSc2ccsc2[N+](=O)[O-])c(C)c1	L3MBTL1 block inconclusive, BAZ2B inh 32µM, G9a inh inconclusive, JMJD2A Tudor inh 22µM, HP1b binding inh inconclusive
C=CCn1c(COc2cccc3ccc(C)nc23)nnc1SCC(=O)O	JMJD2A Tudor inh 28µM (no result: L3MBTL1 block)
COCCN1C(=O)C(=O)/C(=C(/O)c2cccc(OC)c2)C1c1ccco1 (stereo not given)	L3MBTL1 block inconclusive, BAZ2B inh 79µM, JMJD2A Tudor inh inconclusive (no result: G9a inh)
CN1CCN(c2ccc(CNS(=O)(=O)Cc3ccc(Cl)cc3)cc2)CC1	L3MBTL1 block 4.5µM, G9a inh inconclusive
COc1ccc(NCc2ccc(OC)c(OC)c2)cc1	BAZ2B inh inconclusive, G9a inh inconclusive (no result: GLS inh, JMJD2A Tudor inh, HP1b binding inh)
